Compounds with a hit are over-represented: about 2.3% of the library has one in this group of screens.
ADAM17 inh = ADAM17 inhibition, QFRET primary screen | inhibition, % at 6.95 µM | 370,000 tested, 0.83% active | P78536 | AID 720648 | recombinant ADAM17, EDANS/DABCYL FRET peptide cleavage;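 active = inhibition above the mean of compounds lying between control limits plus 3 SD, set per campaign, cut at about 8.5% in these data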;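 also: 0% = DMSO-only wells as the low control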
ADAM10 inh = inhibitors of human ADAM10 | O14672 | recombinant ADAM10, EDANS/DABCYL FRET peptide cleavage, 3 h | inhibition, % at 7 µM | 370,000 tested, 0.62% active;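 active = inhibition above a per-campaign cutoff equal to the mean of compounds falling between control-based bounds plus 3 SD, cut at about 20% in these data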;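 also: 0% = DMSO wells while the 100% control is not disclosed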
V-ATPase pH = regulators of yeast V-ATPase proton transport | S. cerevisiae, pHLuorin cytosolic pH fluorescence | response, % at 10 µM | 350,000 tested, 0.37% active | AID 504577; in the data active = response mostly above about 7.3%, no sharp cut-off; inactive = mostly below about 5.4%; also: actives read high
KLK7 zymogen act = activators of human kallikrein-7 zymogen | 370,000 tested, 0.9% active | P49862 | activation, % at 7 µM | purified proKLK7, EDANS-DABCYL substrate fluorescence; 100% is mature enzyme control, 0% vehicle | AID 652039;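 active = activation above the mean of all tested compounds plus 3 SD, computed per campaign excluding outliers beyond control limits, cut at about 13% in these data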
Target sequence (P49862 whole entry, looked up): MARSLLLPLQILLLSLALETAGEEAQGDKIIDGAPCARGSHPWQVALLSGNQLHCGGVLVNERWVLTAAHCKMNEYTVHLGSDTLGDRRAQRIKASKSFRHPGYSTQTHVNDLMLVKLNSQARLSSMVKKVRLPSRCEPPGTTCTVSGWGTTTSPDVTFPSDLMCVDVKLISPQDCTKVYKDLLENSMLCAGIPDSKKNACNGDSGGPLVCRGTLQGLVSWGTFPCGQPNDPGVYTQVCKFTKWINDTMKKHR
ADAM10 confirm = human ADAM10 inhibition, confirmation; shares compounds with ADAM10 inh; ADAM10 QFRET peptide cleavage, EDANS fluorescence; inhibition, % at 6.95 µM; 2,100 tested, 1% active; AID 743208;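 active = inhibition above about 20% chosen separately for each screening run, limit read from the data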;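 also: 0% = DMSO wells and 100% = marimastat wells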
ADAM17 ctr = counter-screen for ADAM10 exosite inhibitors: inhibitors of human ADAM17. inhibition, % at 6.95 µM. ADAM17 QFRET peptide cleavage, EDANS fluorescence. 2,100 tested, 0.5% active. shares compounds with ADAM10 inh. AID 743214;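 active = mean triplicate inhibition above the solvent-only control wells' mean plus 3 SD, cut at about 12% in these data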;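 also: 0% = DMSO wells and 100% = marimastat wells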
ADAM10 counter = counter-screen for ADAM17 exosite inhibitors: inhibitors of human ADAM10 | shares compounds with ADAM17 inh | recombinant ADAM10, EDANS/DABCYL FRET peptide cleavage, 3 h | inhibition, % at 6.95 µM | 2,900 tested, 47% active | AID 743256;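 active = mean inhibition over the triplicate runs exceeds the activity threshold set in the earlier primary screen, cut at about 20% in these data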;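 also: 0% = DMSO wells and 100% = marimastat wells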
ADAM17 confirm = human ADAM17 inhibition, confirmation. shares compounds with ADAM17 inh. recombinant ADAM17, EDANS/DABCYL QFRET peptide cleavage. inhibition, % at 6.95 µM. 2,900 tested, 65% active;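 active = mean inhibition across replicates above the hit cutoff set in the primary screen, cut at about 8.5% in these data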;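 also: 0% = DMSO wells and 100% = marimastat wells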
Starred values were filed as active, the others as inactive; · = no result shown.

SMILES	ADAM17 inh	ADAM10 inh	V-ATPase pH	KLK7 zymogen act	ADAM10 confirm	ADAM17 ctr	ADAM10 counter	ADAM17 confirm
CC1(Cc2ccc(C(F)(F)F)o2)C(=O)Nc2cc(-c3ccc(F)cc3F)ccc21 (stereo not given)	13*	45*	·	0	11	3	44*	24*
Cc1nc2cc(NC(=O)N3CC4(C)CC3CC(C)(C)C4)ccc2n1C (stereo not given)	-2	2	-3	0	·	·	·	·
CCOC(=O)c1sc(NC(=O)CN2C(=O)NC3(CC(C)CC(C)(C)C3)C2=O)cc1C (stereo not given)	13*	24*	5	0	1	1	18	14*
COCOCCn1cc(CN2CCS(=O)(=O)N(Cc3ccc(-c4ccc(Cl)c(Cl)c4)cc3)C(C)C2=O)nn1 (stereo not given)	11*	23*	1	0	7	2	35*	19*
COC(=O)[C@]12C[C@H](CC(=O)N3CCCC3)C(=O)N(Cc3ccco3)C1=C[C@H](C(C)(C)C)O[C@@H]2C	-1	1	·	1	·	·	·	·
CCN(c1ccccc1)S(=O)(=O)c1ccc(C(=O)Nc2cccc(NC(C)=O)c2)cc1	8.9*	22*	4	-1	8	2	3	3
CCOC(=O)[C@@]12CCC3=C1N(CCC3)C(=O)[C@H](CC(=O)N1CCOCC1)C2	-5	-11	·	0	·	·	·	·
CC(C)(C)C(=O)N1CCC[C@]2(CC[C@H](CCC#N)O2)C1	-2	-7	·	-1	·	·	·	·
O=C(c1cccs1)N1CCc2c([nH]c3ccccc23)C1c1ccc(Cl)cc1 (stereo not given)	19*	31*	3	0	14	4	15	11*
Cc1ccc(NC(=O)C2CCN(S(=O)(=O)c3ccc4c(c3)NC(=O)C(C)S4)CC2)cc1Cl (stereo not given)	9.4*	24*	-4	0	6	3	47*	24*
CN(C)S(=O)(=O)c1cccc(NC(=O)c2cc3c(=O)n4ccccc4nc3s2)c1	-12	-58	0	0	·	·	·	·
COc1ccc(OC)c(-n2c(-c3cc(-c4ccc(F)cc4)n[nH]3)n[nH]c2=S)c1	9.3*	20*	1	0	1	1	0	3
O=C(Nc1ccc(Cl)cn1)c1ccc(COc2ccccc2Br)o1	2	5	-3	1	·	·	·	·
O=C1OCCN1C(=O)[C@H]1[C@H](c2ccc([N+](=O)[O-])cc2)C(c2ccc(F)cc2)=NN1c1ccccc1	9.0*	21*	-1	-1	4	3	36*	17*
O=c1[nH]c(=S)[nH]c2c1C(c1cccc(C(F)(F)F)c1)OC(CCc1ccccc1)C2 (stereo not given)	14*	27*	·	0	6	2	30*	16*
CCC[C@H]1CN(c2ccc(Br)cc2)C(=O)[C@@H]1CC(=O)Nc1ccc(OC)cc1	-2	-8	1	0	·	·	·	·
CCc1ccc(C(C)(O)C(CN2CCOCC2)c2ccccc2)cc1 (stereo not given)	0	-1	0	0	·	·	·	·
CN(C)CCCn1c(SCC(=O)Nc2nc(-c3cccc(Br)c3)cs2)nc2ccccc2c1=O	-4	-6	-7	0	·	·	·	·
CNc1ccc(C=C2C=Cc3ccccc32)cc1	13*	41*	6	-1	6	1	46*	18*
C[C@H](NC(=O)c1nc[nH]c1C(=O)N[C@@H](CCCCNC(=O)OC(C)(C)C)C(=O)OC(C)(C)C)c1ccccc1	12*	21*	5	0	6	2	29*	18*
O=C1NC(Cc2ccccc2)c2nc3ccccc3c(=O)n2-c2cc(Cl)ccc21 (stereo not given)	17*	25*	·	1	4	1	23*	12*
COC(=O)c1c(-c2ccc(OC)cc2)c2c(c3c4cc(OC)ccc4n(S(=O)(=O)c4ccc(C)cc4)c13)C(=O)N(C)C2	-3	-7	·	0	·	·	·	·
O=C(COC(=O)c1cc([N+](=O)[O-])ccc1N1CCOCC1)c1ccccc1Cl	5	6	-3	0	·	·	·	·
CC(C)(C)NC(=O)C[C@H]1C[C@H](C(=O)N2CCOCC2)[C@@]2(C)c3[nH]c4cc(-c5ccco5)ccc4c3CCN2C1=O	·	·	-3	·	·	·	·	·

Screening data (PubChem)
